Tau fluor cs: counter-screen for tau fibril formation inhibitors. tau K18 P301L Alexa594 fluorescence, heparin fibrillization. Potency, µM (top dose mostly 57.7 µM), inactives show at the highest dose activity change, negative = decrease. 280,000 compounds, 0.93% hits. AID 1463; also: potency is read from the fitted curve at half-maximal effect; nearly all actives have a fitted effect of over 55% in size
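Human K18 P301L tau (15 uM unlabeled plus 0.24 uM Alexa 594-labeled, final) in 100 mM sodium acetate pH 7 was mixed with compound and 20 uM heparin and incubated 6 hr at 37 C.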
Tau FP inhib: blocks human tau fibril formation measured by polarization; K18 P301L tau heparin fibrillization, Alexa594 FP, 6 h; Potency, µM (doses to about 57.7 µM), for inactives: at the top dose activity, negative = inhibition, usual class: inhibitors; 280,000 compounds, 0.39% hits; AID 1468; also: potency is read from the fitted curve at half-maximal effect; nearly all actives have a fitted effect of over 55% in size
Target sequence (P10636 561-689 P618L limits assumed): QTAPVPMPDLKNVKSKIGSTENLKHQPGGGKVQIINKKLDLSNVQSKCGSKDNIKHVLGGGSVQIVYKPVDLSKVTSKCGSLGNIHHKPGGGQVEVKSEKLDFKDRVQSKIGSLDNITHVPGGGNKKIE
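Human tau K18 […] P301L fragment, 15 uM unlabeled plus 0.24 uM Alexa 594-labeled tau (final), with compound and 20 uM heparin in 100 mM sodium acetate pH 7; 6 hr at 37 C, then Alexa 594 FP read.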
Sfp PPTase inh: blocks B. subtilis Sfp PPTase activity; Biochemical Sfp PPTase activity, qHTS; Potency, µM, for the others: largest response in the series, negative = inhibition, most hits filed as inhibitors; 310,000 compounds, 3.5% hits; Q9F4F7;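 also: the enzyme is Sfp with the accession as filed and its product quenches rhodamine fluorescence; potency is read from the fitted curve at half-maximal effect; 0% = enzyme reaction without inhibitor and -100% = no enzyme wells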
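Buffer: 50 mM Hepes-Na pH 7.6, 10 mM MgCl2, 0.01% Nonidet P-40, 0.01% BSA. Enzyme 15 nM, pre-exposed to compound 15 min; substrates then added and fluorescence change tracked over 30 min.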
Tau fibril ThT: blocks human tau fibril formation measured by thioflavin T. 270,000 compounds, 2.1% hits. Potency, µM (highest dose often 57.4 µM), for inactives: at the highest dose activity, negative = inhibition, hits mostly inhibitors. P10636. recombinant tau K18 P301L (four-repeat tau fragment), heparin-induced fibrillization, ThT fluorescence; also: potency is read from the fitted curve at half-maximal effect; nearly all actives have a fitted effect of over 55% in size
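Aggregation was driven by heparin (20 uM final) acting on recombinant tau […] bearing P301L in 100 mM sodium acetate pH 7; fibrils were detected with Thioflavin T.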
FBPA coupling cs: counter-screen for Giardia aldolase inhibitors: coupling enzyme system; coupling enzyme system counterscreen, AmpLite Red fluorescence; activity change, negative = inhibition, % at 58.2 µM, hits read low; 290,000 compounds, 0.67% hits; in the data active = activity change below about -30%
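Activity here indicates interference with the coupling reaction, not aldolase inhibition. Compounds at 57.5 uM final met coupling enzymes for 10 min at RT; substrate and AmpLite Red detection followed, with a 525/598 nm fluorescence read after 20 min.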
G9a inh: blocks human histone lysine methyltransferase G9a. 350,000 compounds, 8.8% hits. G9a H3K9 monomethylation, AlphaScreen, 2 h. Q96KQ7. Potency, µM (titrated, usually from 102 µM), for inactives: top-dose activity, negative = inhibition, actives largely listed as inhibitors; also: potency is read from the fitted curve at half-maximal effect; nearly all actives have a fitted effect of over 75% in size
Target sequence (Q96KQ7 913-1193 limits assumed): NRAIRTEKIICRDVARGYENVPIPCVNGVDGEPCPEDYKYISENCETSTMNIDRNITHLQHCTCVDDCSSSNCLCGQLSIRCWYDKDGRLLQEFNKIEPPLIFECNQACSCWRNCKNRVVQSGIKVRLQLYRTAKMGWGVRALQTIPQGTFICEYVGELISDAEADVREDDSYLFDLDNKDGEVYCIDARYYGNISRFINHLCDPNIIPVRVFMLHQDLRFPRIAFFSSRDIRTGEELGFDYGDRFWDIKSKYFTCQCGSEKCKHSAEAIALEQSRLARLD
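G9a (20 nM) preincubated 15 min RT with compounds, then 500 nM biotinylated H3K9 peptide and 20 uM SAM added; 2 h RT reaction. Monomethyl-H3K9 product detected by AlphaScreen with anti-H3K9me1 antibody, streptavidin donor and anti-rabbit IgG acceptor beads.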
An asterisk follows results filed as active; ! = a repeat was not active; [ ] = remark or other dose. Compounds with a hit are over-represented: about 11% of the library has one in this group of screens. Unless noted, calls follow the shape of the dose curve; as a rule, active = well fitted curve in the direction sought with a large enough effect; inconclusive = small, poorly fitted or top-dose-only effect, or another doubt; inactive = no such curve, though single readings can be large; an effect the other way counts as inactive or inconclusive. Unless noted, % is scaled to controls: 0 for no effect and ±100 for the full control effect.

Results for O=C(Cc1ccccc1)Oc1coc(CSc2ncccn2)cc1=O ?
Tau fluor cs: -5%; Tau FP inhib: 8%; Sfp PPTase inh: 1%; Tau fibril ThT: -15%; FBPA coupling cs: 1; G9a inh: -7%

How did CN1Cc2c(ccc3c2OCO3)[C@@H]2[C@@H](O)Cc3cc4c(cc3[C@@H]21)OCO4 do in these assays?
Sfp PPTase inh: 10%; FBPA coupling cs: 1; G9a inh: 21%[21.5 µM]

Results for CC(=O)O[C@@H]1[C@@H](O)C2OC3C=C(C)C(=O)[C@@H](O)[C@]3(CO)C1(C)C21CO1 (some centres not stated) ?
Sfp PPTase inh: 2%; FBPA coupling cs: 0

Results for COc1ccc2c(CCN)c[nH]c2c1 ?
Tau fluor cs: -8%; Tau FP inhib: 9%; Sfp PPTase inh: 12%; Tau fibril ThT: -14%; FBPA coupling cs: -1; G9a inh: 17%[59 µM]

How did CCC1CN2CCC1CC2C(O)c1ccnc2ccc(OC)cc12 (configuration not stated) do in these assays?
Tau fluor cs: -4%; Tau FP inhib: 1%; Sfp PPTase inh: 14%; Tau fibril ThT: -4%; FBPA coupling cs: 3; G9a inh: 6%[2.33 µM]

Results for Nc1c([N+](=O)[O-])ccc(Oc2ccccc2)c1Cl ?
Sfp PPTase inh: -18%; FBPA coupling cs: -7

What do the screens show for `COC(=O)c1cn(S(=O)(=O)c2ccccc2)c2ccccc12`?
Sfp PPTase inh: inconclusive; FBPA coupling cs: 0; G9a inh: inconclusive

What do the screens show for `Cc1cccc(CNCCc2c[nH]c3ccccc23)c1`?
Sfp PPTase inh: -19%; FBPA coupling cs: 0

Results for CC(=O)Nc1ccc(N=Cc2c(O)n(Cc3ccco3)c(=O)[nH]c2=O)cc1 ?
Tau fluor cs: -22%; Tau FP inhib: inconclusive; Sfp PPTase inh: -14%; Tau fibril ThT: inconclusive; FBPA coupling cs: 4; G9a inh: 50µM*

What do the screens show for `COC[C@H]1OC(=O)c2coc3c2[C@@]1(C)C1=C(C3=O)C2CCC(=O)[C@@]2(C)C[C@H]1OC(C)=O` (some centres not stated)?
Tau fluor cs: inconclusive; Tau FP inhib: inconclusive; Sfp PPTase inh: inconclusive; Tau fibril ThT: 18µM*!; FBPA coupling cs: -20; G9a inh: 28µM*!

What do the screens show for `COC[C@H]1OC(=O)c2coc3c2[C@@]1(C)C1=C(C3=O)[C@H]2CCC(=O)[C@@]2(C)C[C@H]1OC(C)=O`?
Tau fluor cs: inconclusive; Tau FP inhib: 28µM*; Sfp PPTase inh: inconclusive; Tau fibril ThT: 14µM*; FBPA coupling cs: -27

Results for CCCN(CC#CCOc1ccc(OC)cc1)CCC ?
Tau fluor cs: -3%; Tau FP inhib: -1%; Sfp PPTase inh: -25%; Tau fibril ThT: -17%; FBPA coupling cs: -1; G9a inh: 8.9µM*

What do the screens show for `CCN(CC)CCN=Cc1c(O)n(Cc2ccco2)c(=O)[nH]c1=O`?
Tau fluor cs: -1%; Tau FP inhib: -3%; Sfp PPTase inh: -1%; Tau fibril ThT: -6%; FBPA coupling cs: -1

How did O=C(c1ccncc1)N1CCC[C@@]2(CCN(Cc3nccs3)C2)C1 do in these assays?
Sfp PPTase inh: 21%; FBPA coupling cs: 0; G9a inh: -2%[12.7 µM]

How did COc1cccc(CCNCc2cccc(C(F)(F)F)c2)c1 do in these assays?
Tau fluor cs: -2%; Tau FP inhib: 2%; Sfp PPTase inh: -7%; Tau fibril ThT: 0%; FBPA coupling cs: 2; G9a inh: 10µM*

Results for CCC/C=C/C=C/C(=O)OC1/C(=C/C(=O)OC)CC2CC(C(C)O)OC(=O)CC(O)CC3CC(OC(C)=O)C(C)(C)C(O)(CC4C/C(=C/C(=O)OC)CC(/C=C\C(C)(C)C1(O)O2)O4)O3 (configuration not stated) ?
Sfp PPTase inh: 10%; G9a inh: -8%[12.7 µM]

How did O=[N+]([O-])c1ccc(CN2CCN(c3ccc(Cl)cc3)CC2)o1 do in these assays?
Sfp PPTase inh: 79µM*; FBPA coupling cs: -7

What do the screens show for `Cc1ccc(-n2c(O)c(C=NCc3ccco3)c(=O)[nH]c2=S)cc1C`?
Tau fluor cs: 4%; Tau FP inhib: -9%; Sfp PPTase inh: 20µM*; Tau fibril ThT: inconclusive; FBPA coupling cs: -2; G9a inh: inconclusive

Results for C[C@H]1C[C@H](C)C(=O)[C@@H]([C@H](O)CC2CC(=O)NC(=O)C2)C1 ?
Tau fluor cs: -11%; Tau FP inhib: 5%; Sfp PPTase inh: 17%; Tau fibril ThT: -14%; FBPA coupling cs: 0

What do the screens show for `CCNC(=O)[C@H]1O[C@@H](n2cnc3c(N)ncnc32)[C@H](O)[C@H]1O`?
Tau fluor cs: 3%; Tau FP inhib: 5%; Tau fibril ThT: 4%; G9a inh: 51%[12.7 µM]

How did O=c1n(Cl)c(=O)n(Cl)c(=O)n1Cl do in these assays?
Sfp PPTase inh: -5%; G9a inh: 13µM*

Results for CCCCC(=O)N/N=C/c1c(O)n(Cc2ccco2)c(=O)[nH]c1=O ?
Tau fluor cs: -6%; Tau FP inhib: -4%; Sfp PPTase inh: -24%; Tau fibril ThT: -16%; FBPA coupling cs: 3; G9a inh: inconclusive

Results for COc1ccc(CNC(=O)/C=C/c2ccc3[nH]cc(CCN(C)C)c3c2)cc1 ?
Tau fluor cs: -18%; Tau FP inhib: 2%; Sfp PPTase inh: 5%; Tau fibril ThT: -10%; FBPA coupling cs: 2; G9a inh: 40µM*!

How did COc1ccc2[nH]cc(CCN(C)C)c2c1 do in these assays?
Tau fluor cs: 5%; Tau FP inhib: 1%; Sfp PPTase inh: -9%; Tau fibril ThT: -5%; FBPA coupling cs: -1; G9a inh: 56µM*!

How did CNC(C)Cc1ccc(OC)cc1 (configuration not stated) do in these assays?
Sfp PPTase inh: -6%; FBPA coupling cs: 0

Results for COc1cc(C(=O)OCc2cc(=O)c(O)co2)ccc1OC(F)F ?
Sfp PPTase inh: 13%; FBPA coupling cs: -1; G9a inh: inconclusive

What do the screens show for `O=c1[nH]c(=O)n(Cc2ccco2)c(O)c1C=NCc1ccco1`?
Tau fluor cs: -3%; Tau FP inhib: -11%; Sfp PPTase inh: 25µM*; Tau fibril ThT: inconclusive; FBPA coupling cs: -1; G9a inh: -4%[0.501 µM]

How did CC(C)(O)[C@@H]1[C@H]2OC(=O)[C@@H]1[C@]1(O)C[C@H]3O[C@]34C(=O)O[C@H]2[C@@]14C (tested in a mixture with another compound) do in these assays?
Tau fluor cs: 1%; Tau FP inhib: 2%; Sfp PPTase inh: -13%; Tau fibril ThT: 2%; FBPA coupling cs: 5

Bioassay records as filed in PubChem.
